From ChEMBL document CHEMBL2218924, “A broad activity screen in support of a chemogenomic map for kinase signalling research and drug discovery” (Biochem J, 2013)

How the values were obtained:
[1] = biological target: T1, Serine/threonine-protein kinase TAO2 (Homo sapiens) (UniProt Q9UL54); conditions: at 1 µM
T1 sequence (whole entry): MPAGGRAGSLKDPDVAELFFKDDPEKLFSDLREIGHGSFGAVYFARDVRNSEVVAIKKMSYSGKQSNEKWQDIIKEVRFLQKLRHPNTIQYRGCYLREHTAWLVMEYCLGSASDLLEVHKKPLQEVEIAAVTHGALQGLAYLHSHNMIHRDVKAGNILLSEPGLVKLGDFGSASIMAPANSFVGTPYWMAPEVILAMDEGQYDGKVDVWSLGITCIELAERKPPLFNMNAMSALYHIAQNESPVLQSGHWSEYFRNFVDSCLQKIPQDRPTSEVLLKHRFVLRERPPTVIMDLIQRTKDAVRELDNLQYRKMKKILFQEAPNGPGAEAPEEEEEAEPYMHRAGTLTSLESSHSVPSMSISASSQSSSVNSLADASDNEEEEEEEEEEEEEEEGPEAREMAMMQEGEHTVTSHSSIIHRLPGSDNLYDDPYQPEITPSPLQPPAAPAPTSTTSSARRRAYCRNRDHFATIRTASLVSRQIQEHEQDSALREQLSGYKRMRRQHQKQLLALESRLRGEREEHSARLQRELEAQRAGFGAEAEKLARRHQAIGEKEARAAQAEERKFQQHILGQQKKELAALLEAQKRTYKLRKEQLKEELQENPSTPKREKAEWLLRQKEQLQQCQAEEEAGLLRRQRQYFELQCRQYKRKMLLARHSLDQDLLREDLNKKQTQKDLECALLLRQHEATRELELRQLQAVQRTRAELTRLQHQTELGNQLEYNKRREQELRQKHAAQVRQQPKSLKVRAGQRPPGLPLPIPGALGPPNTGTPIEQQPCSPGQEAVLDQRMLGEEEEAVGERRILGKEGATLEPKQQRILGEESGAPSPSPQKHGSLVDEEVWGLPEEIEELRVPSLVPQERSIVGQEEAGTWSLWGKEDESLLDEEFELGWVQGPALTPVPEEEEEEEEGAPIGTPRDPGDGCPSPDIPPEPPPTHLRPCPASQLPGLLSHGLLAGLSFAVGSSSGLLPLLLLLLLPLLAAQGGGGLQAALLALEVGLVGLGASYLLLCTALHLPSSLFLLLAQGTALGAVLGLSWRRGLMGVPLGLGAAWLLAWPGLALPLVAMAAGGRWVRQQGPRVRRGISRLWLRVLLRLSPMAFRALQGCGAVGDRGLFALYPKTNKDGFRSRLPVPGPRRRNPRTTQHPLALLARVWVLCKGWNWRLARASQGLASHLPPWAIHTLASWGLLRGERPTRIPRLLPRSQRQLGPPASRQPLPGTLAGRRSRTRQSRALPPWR

[2] = biological target: T1, Serine/threonine-protein kinase TAO2 (Homo sapiens); conditions: at 10 µM
[3] = biological target: T2, Serine/threonine-protein kinase TAO3 (Homo sapiens) (UniProt Q9H2K8); conditions: at 1 µM
T2 sequence (whole entry): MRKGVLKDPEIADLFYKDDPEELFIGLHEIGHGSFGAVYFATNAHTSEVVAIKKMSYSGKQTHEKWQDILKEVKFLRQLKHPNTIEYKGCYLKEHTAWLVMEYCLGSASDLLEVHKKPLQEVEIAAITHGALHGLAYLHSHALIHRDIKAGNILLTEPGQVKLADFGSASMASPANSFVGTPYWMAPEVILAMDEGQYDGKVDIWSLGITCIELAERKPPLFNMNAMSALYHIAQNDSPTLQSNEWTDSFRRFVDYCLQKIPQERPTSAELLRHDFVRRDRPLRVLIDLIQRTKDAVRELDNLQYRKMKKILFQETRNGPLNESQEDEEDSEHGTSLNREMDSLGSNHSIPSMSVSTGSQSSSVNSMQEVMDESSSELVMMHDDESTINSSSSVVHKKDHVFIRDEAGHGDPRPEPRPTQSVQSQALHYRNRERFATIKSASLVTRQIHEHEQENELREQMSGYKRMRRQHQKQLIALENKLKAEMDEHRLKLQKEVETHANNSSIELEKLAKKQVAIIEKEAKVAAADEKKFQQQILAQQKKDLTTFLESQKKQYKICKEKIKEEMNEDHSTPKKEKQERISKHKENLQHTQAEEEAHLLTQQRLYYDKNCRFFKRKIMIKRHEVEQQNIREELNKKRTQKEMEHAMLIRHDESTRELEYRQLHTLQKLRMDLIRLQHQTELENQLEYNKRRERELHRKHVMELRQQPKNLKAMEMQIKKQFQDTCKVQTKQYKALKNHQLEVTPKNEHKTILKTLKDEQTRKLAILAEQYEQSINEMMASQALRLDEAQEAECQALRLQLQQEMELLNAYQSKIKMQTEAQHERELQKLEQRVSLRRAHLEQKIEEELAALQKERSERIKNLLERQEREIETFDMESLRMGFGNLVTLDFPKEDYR

[4] = biological target: T2, Serine/threonine-protein kinase TAO3 (Homo sapiens); conditions: at 10 µM
[5] = biological target: T3, Serine/threonine-protein kinase TBK1 (Homo sapiens) (UniProt Q9UHD2); conditions: at 1 µM
T3 sequence (whole entry): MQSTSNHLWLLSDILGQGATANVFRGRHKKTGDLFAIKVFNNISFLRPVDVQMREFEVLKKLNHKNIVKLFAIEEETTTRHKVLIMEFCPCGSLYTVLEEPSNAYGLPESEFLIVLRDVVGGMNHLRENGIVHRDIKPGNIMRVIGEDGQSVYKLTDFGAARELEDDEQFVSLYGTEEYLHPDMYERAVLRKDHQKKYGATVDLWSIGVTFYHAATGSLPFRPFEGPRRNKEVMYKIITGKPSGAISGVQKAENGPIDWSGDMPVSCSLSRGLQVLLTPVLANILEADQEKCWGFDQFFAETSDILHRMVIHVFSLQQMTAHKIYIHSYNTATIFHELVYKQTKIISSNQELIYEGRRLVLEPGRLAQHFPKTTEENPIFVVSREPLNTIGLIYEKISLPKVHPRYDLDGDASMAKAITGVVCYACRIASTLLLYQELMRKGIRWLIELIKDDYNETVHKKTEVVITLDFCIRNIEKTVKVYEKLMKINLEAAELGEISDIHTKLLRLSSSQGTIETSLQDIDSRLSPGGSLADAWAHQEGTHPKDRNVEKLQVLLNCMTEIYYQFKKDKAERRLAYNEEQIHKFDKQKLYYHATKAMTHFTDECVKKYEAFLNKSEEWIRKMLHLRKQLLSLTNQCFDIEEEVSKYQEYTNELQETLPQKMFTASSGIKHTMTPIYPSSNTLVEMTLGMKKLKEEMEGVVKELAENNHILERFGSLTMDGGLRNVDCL

[6] = biological target: T4, TGF-beta receptor type-1 (Homo sapiens) (UniProt P36897); conditions: at 1 µM
T4 sequence (whole entry): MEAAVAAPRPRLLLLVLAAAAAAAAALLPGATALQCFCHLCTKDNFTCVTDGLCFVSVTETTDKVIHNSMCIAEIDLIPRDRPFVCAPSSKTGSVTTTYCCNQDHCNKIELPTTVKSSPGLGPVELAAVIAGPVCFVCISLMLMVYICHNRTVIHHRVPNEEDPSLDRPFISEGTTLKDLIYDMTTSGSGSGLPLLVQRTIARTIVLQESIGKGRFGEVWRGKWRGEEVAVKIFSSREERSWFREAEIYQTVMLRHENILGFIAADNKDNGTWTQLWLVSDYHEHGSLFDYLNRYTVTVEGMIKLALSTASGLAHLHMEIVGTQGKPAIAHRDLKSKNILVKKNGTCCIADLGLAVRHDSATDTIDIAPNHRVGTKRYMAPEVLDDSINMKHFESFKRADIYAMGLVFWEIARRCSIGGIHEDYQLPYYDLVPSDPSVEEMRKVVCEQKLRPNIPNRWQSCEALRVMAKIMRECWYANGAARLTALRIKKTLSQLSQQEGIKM

[7] = biological target: T4, TGF-beta receptor type-1 (Homo sapiens); conditions: at 10 µM
[8] = biological target: Insulin-like growth factor 1 receptor (Homo sapiens) (UniProt P08069); conditions: at 1 µM
[9] = biological target: Insulin-like growth factor 1 receptor (Homo sapiens) (UniProt P08069); conditions: at 10 µM
[10] = biological target: T3, Serine/threonine-protein kinase TBK1 (Homo sapiens); conditions: at 10 µM

Sequence of Insulin-like growth factor 1 receptor (Homo sapiens) (P08069 31-736 limits assumed): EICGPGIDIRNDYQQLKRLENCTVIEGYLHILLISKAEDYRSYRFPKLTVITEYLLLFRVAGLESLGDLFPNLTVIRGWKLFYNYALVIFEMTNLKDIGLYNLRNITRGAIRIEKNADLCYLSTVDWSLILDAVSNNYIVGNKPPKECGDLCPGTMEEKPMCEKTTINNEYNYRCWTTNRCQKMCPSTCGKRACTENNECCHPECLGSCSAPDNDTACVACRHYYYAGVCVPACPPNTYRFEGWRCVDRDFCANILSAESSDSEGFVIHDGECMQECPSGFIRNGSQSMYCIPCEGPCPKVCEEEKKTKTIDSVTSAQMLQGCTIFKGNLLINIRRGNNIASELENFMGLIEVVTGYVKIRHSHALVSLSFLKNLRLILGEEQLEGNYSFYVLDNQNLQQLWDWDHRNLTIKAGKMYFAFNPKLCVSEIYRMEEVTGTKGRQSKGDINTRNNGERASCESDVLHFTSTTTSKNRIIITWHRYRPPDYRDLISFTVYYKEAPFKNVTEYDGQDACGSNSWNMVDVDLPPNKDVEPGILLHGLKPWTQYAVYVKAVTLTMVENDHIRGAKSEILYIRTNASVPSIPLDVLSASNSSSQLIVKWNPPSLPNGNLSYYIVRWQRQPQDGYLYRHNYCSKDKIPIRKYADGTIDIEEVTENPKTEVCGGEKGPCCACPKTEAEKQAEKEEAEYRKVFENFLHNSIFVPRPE
Sequence of Insulin-like growth factor 1 receptor (Homo sapiens) (P08069 741-1367 limits assumed): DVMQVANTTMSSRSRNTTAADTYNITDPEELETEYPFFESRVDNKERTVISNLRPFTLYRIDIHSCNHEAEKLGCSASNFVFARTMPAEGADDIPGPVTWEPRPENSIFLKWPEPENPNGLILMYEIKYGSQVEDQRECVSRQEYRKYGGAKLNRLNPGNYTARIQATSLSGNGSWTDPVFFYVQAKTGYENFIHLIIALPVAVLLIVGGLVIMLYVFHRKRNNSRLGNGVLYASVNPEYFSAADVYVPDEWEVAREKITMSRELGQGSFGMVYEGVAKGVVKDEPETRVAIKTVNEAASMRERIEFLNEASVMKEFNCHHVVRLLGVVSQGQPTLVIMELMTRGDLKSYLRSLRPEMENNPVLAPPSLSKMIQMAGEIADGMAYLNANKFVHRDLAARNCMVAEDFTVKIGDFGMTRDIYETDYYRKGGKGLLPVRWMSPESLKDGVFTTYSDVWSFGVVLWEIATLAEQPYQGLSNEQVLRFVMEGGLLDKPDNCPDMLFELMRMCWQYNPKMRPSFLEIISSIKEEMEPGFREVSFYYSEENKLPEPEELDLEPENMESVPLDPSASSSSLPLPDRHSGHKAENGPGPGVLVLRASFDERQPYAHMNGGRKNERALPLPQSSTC

| Compound | residual activity [1] [%] | residual activity [2] [%] | residual activity [3] [%] | residual activity [4] [%] | residual activity [5] [%] | residual activity [6] [%] | residual activity [7] [%] | residual activity [8] [%] | residual activity [9] [%] | residual activity [10] [%] |
| --- | --- | --- | --- | --- | --- | --- | --- | --- | --- | --- |
| CC(C)(C)c1cc(C=C(C#N)C#N)cc(Br)c1O | 113 | 103 | 101 | 97 | 103 | 97 | 97 | 105 | 104 | – |
| CC(C)[C@H](CO)Nc1nc(Nc2cccc(Cl)c2)c2ncn(C(C)C)c2n1 | 98 | 49 | 82 | 32 | 90 | 95 | 93 | 48 | 12 | 66 |
| O=c1[nH]c2ccccc2n1C1CCN(Cc2ccc(-c3nc4cc5[nH]cnc5cc4nc3-c3ccccc3)cc2)CC1 | 101 | 56 | 93 | 66 | 82 | 91 | 87 | 98 | 80 | 68 |
| CCc1nc(-c2ccc(OC)cc2)[nH]c1-c1ccncc1 | – | – | – | – | 108 | – | – | 104 | 107 | – |
| COc1ccc2c(c[n+](C)c3c4cc5c(cc4ccc23)OCO5)c1OC | – | 93 | 99 | 90 | 81 | 82 | 89 | 93 | 82 | 65 |
| CCn1cnc2c(Nc3cccc(Cl)c3)nc(N[C@@H]3CCCC[C@@H]3N)nc21 | 81 | 33 | 82 | 43 | 68 | – | 79 | 71 | 44 | 45 |
| c1cc(-c2cnn3cc(-c4ccc(OCCN5CCCCC5)cc4)cnc23)ccn1 | – | – | – | 82 | 64 | 78 | 30 | – | – | 13 |
| O=C1c2ccccc2-c2nc3nnnn3nc21 | 111 | 103 | – | – | – | – | – | – | – | 83 |
| CN[C@@H]1C[C@H]2O[C@@](C)([C@@H]1OC)n1c3ccccc3c3c4c(c5c6ccccc6n2c5c31)C(=O)NC4 | – | – | – | – | – | 79 | 30 | – | – | 0 |
| COc1cc(OC)c(/C=C2\C(=O)Nc3ccccc32)c(OC)c1 | 104 | 81 | 90 | 68 | 61 | 79 | 81 | 95 | 98 | 56 |
| COC(=O)[C@@]1(O)C[C@H]2O[C@]1(C)n1c3ccccc3c3c4c(c5c6ccccc6n2c5c31)C(=O)NC4 | 16 | 2 | 10 | 3 | -1 | 49 | 8 | 23 | 3 | 3 |
| C[S+]([O-])c1ccc(-c2nc(-c3ccc(F)cc3)c(-c3ccncc3)[nH]2)cc1 (stereo not given) | 111 | 79 | 108 | 79 | 124 | 130 | 77 | 117 | 122 | 111 |
| O=[N+]([O-])/C=C/c1ccc2c(c1)OCO2 | 107 | 81 | 90 | 100 | 87 | 90 | 101 | 103 | 91 | 81 |
| N/C(=N\[N+](=O)[O-])N/N=C\c1ccc(-c2cccc([N+](=O)[O-])c2)o1 | – | – | 96 | 93 | 94 | 98 | 98 | – | – | 72 |
| COc1ccc2c(c1)/C(=C/c1cnc[nH]1)C(=O)N2 | 72 | 14 | 59 | 12 | – | – | – | – | – | – |
| O=C1NC(=O)c2c1c1c3ccccc3n3c1c1c2c2ccccc2n1C1CCC3O1 | – | – | 96 | 94 | 54 | – | – | – | – | 62 |
| COc1cc2ncnc(Nc3ccc(OCc4ccccc4)cc3)c2cc1OC | 104 | 90 | 107 | 93 | 92 | 102 | 100 | 108 | 104 | 71 |
| O=C1Nc2ccc3ncsc3c2/C1=C/c1c[nH]cn1 | 33 | 10 | 17 | 6 | 7 | 68 | 38 | 94 | 60 | 0 |
